Shown are actives, neighbours in structure and some others; about 1.2% of the full set was active somewhere.
RGS16-Gao: RGS16-Galphao interaction regulator (human) | O15492+P09471 | bead-based flow cytometry RGS16-Galphao binding, fluorescence; actives lie on both sides | binding response (% of control), % at 10 µM | 220,000 compounds, 0.38% hits | AID 1441; call rule not given here;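 note: Galphao activated by GDP with aluminum fluoride before binding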
Target sequence (O15492 whole entry, looked up): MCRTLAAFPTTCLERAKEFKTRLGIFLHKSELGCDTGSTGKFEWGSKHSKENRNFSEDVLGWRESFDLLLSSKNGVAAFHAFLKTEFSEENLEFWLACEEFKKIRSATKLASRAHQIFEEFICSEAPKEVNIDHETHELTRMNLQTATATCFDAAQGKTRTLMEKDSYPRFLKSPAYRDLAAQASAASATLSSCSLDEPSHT
Target sequence (P09471 whole entry, looked up): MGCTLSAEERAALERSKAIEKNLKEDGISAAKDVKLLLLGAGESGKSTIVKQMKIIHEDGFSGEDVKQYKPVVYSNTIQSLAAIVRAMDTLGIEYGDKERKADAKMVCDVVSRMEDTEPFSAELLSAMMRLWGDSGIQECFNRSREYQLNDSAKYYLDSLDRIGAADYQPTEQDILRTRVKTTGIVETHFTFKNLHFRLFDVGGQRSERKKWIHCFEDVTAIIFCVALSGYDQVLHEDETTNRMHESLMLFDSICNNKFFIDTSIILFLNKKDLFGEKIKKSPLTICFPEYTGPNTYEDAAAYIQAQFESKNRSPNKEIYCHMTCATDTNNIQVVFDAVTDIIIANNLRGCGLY
Avidin fluor: compound fluoresces at 488/530 nm on avidin beads; compound fluorescence 488/530 nm, flow cytometry; active compounds read high; fluorescence (KMESF) at 10 µM; 220,000 compounds, 0.38% hits; AID 1775; in the data active = fluorescence above about 47
RGS7-Gao: regulators of human RGS7-Galphao interaction; P09471; Multiplexed bead flow cytometry, RGS7-Galphao binding; actives lie on both sides; binding response (% of control), % at 10 µM; 220,000 compounds, 0.35% hits; AID 1439; in the data active = binding response below about 49% or above about 150%; inconclusive = no clear call, values can overlap the other calls; inactive = in between;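 note: fluorescent Galphao held in activated GDP-AlF4 state binding bead-coupled RGS7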
Target sequence (P09471 whole entry, looked up): as above
RGS8-Gao reg: human RGS8-Galphao interaction regulation | AID 1423 | P09471 | response (percent of control binding), % at 10 µM | multiplexed bead flow cytometry, RGS8-Galphao binding; actives lie on both sides | 220,000 compounds, 0.34% hits; in the data active = response below about 60% or above about 140%; inactive = in between;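 note: Galphao activated as the GDP aluminium fluoride complex binding bead-coupled RGS8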
GSH bead fluor: GSH bead compound fluorescence profile; AID 1776; fluorescence (KMESF) at 10 µM; GSH beads flow cytometry, compound fluorescence 488/530 nm; active compounds read high; 190,000 compounds, 0.25% hits; in the data active = fluorescence above about 89;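 note: glutathione beads carrying GST-tagged Bcl family fusion proteins plus one bare bead set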
RGS4-Gao reg: modulates binding of RGS4 to human Galphao; P09471; Multiplexed bead flow cytometry; actives lie on both sides; binding response (% of control), % at 10 µM; 220,000 compounds, 0.33% hits; AID 1415; in the data active = binding response below about 49% or above about 150%; inactive = in between;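 note: fluorescent Galphao activated with aluminum fluoride binding bead-coupled RGS4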
Large screens that a line does not name were inactive; ! = not active in a repeat; [ ] = another dose, or the depositor's remark.

O=Cc1cccn1Cc1ccccc1[N+](=O)[O-]	none
Cc1ccc(C(=O)NCCCn2ccnc2)cc1[N+](=O)[O-]	none
Nn1c(SCc2cn3ccsc3n2)nnc1-c1ccncc1	GSH bead fluor 266
Cc1nc([N+](=O)[O-])c(Br)n1CC(=O)c1ccc2ccccc2c1	Avidin fluor 50
CCCc1nnc(SCc2ccc(C(=O)OC)o2)n1N	none
CCOC(=O)CCCNC(=O)COC(=O)c1cccc(C)c1O	GSH bead fluor 261
Oc1ccc(N=Cc2ccc(-c3cccs3)s2)cc1	Avidin fluor 47
Cc1nn(C)c(C(=O)NNC(=O)Nc2cccc(C(F)(F)F)c2)c1Cl	none
Cc1ccc(-n2c(CCc3nc4ccccc4[nH]3)n[nH]c2=S)cc1	none
COc1cc(SC)ccc1C(=O)N(Cc1ccccc1)c1ccccn1	Avidin fluor 51, RGS7-Gao inconclusive (no result: GSH bead fluor)
Clc1ccc(-c2csc3ncnc(Cl)c23)cc1	none
Cc1nc2cc(NC(=O)N3CC4(C)CC3CC(C)(C)C4)ccc2n1C (stereo unspecified)	Avidin fluor 48
CCOC(=O)C1CCCN(C(=O)c2cc(Nc3ccc(OC)cc3)nc3ccccc23)C1 (stereo unspecified)	Avidin fluor 51
COc1ccc(C2C(C(=O)NCc3ccco3)c3ccccc3C(=O)N2C)cc1 (stereo unspecified)	none
O=C(Nc1ccc(Cl)c(C(F)(F)F)c1)N1CCCC(O)C1 (stereo unspecified)	Avidin fluor 66
O=C(O)/C=C/C(=O)Nc1ccc(Oc2ncnc3cc(Cl)ccc23)nc1	RGS7-Gao inconclusive (no result: GSH bead fluor)
CC1=NN(C(=O)CSCc2ccccc2)C(O)(c2ccc(F)cc2)C1 (stereo unspecified)	RGS7-Gao inconclusive
N#CCC(=O)Nc1ccccc1C(=O)O	GSH bead fluor 264
CSc1sc(C)cc1/C=N/O	none
CC1(C)CN=C(N(Cc2ccccc2)C(=O)Nc2ccccc2)S1	none
CS(=O)(=O)N1CCC(C(=O)Nc2ccc(F)cc2F)CC1	Avidin fluor 79
Cc1noc(C)c1C(=O)N1CCN(CCc2ccccc2)CC1	none
Cc1cnc(C(=O)OCc2ccc(COC(=O)c3cnc(C)cn3)cc2)cn1	Avidin fluor 69, RGS7-Gao inconclusive
COC(=O)c1ccc(Cl)c(NC(=O)NC23CC4CC(CC(C4)C2)C3)c1	none
CC(C)=CCC(C)(C)C1OCCN1C(=O)Nc1ccccc1 (stereo unspecified)	GSH bead fluor 258
Cc1ccc(Nc2nnc(SCC(=O)NCc3ccco3)s2)cc1	GSH bead fluor 259
COc1cc(N=Nc2c(C)n(C)n(-c3ccccc3)c2=O)ccc1N	none
c1ccc(-n2ncc3cccnc32)cc1	RGS7-Gao inconclusive (no result: GSH bead fluor)
Cc1ccc2c(c1)CCCN2C(=O)c1ccncc1	Avidin fluor 131
CCCCOc1ccc(N=Cc2cccs2)cc1	none
CCN(CC)S(=O)(=O)C1CCS(=O)(=O)C1 (stereo unspecified)	GSH bead fluor 242
O=C(Cc1ccccc1)NNC(=O)c1ccccc1C(=O)O	RGS7-Gao inconclusive (no result: GSH bead fluor)
CC1CN/C(=C\C(=O)c2ccc(Cl)cc2)C(=O)N1 (stereo unspecified)	none
N#Cc1c(N)oc(-c2ccccc2)c1-c1ccccc1	GSH bead fluor 268
Cc1cc(N2CCCCC2)nc(N2CCOCC2)n1	Avidin fluor 111
CC(=O)Nc1ccc(C(=O)OC2CCCCC2=O)cc1 (stereo unspecified)	GSH bead fluor 280
O=C(NC1CCCCC1)C(c1ccco1)N(C(=O)c1csnn1)C1CCCC1 (stereo unspecified)	RGS7-Gao 29, RGS8-Gao reg 28, RGS4-Gao reg 36
COc1ccccc1-c1cc(C(=O)NCc2ccccc2)no1	Avidin fluor 48
CCOC(=O)c1ccccc1NC(=O)CSc1nc2c(c(=O)n(C)c(=O)n2C)n1C	none
Cc1ccc(S(=O)(=O)c2c(C)nn(C(C)(C)C)c2OC(=O)CC(C)C)cc1	RGS7-Gao inconclusive
CC(C)NC(=O)CCCc1c[nH]c2ccccc12	Avidin fluor 58
CC(C)=CC(=O)Nc1ccc(S(=O)(=O)Nc2ccccn2)cc1	none
CC(C)(C)C1CCC(C(=O)OCC(=O)N2CCN(C(=O)c3ccco3)CC2)CC1 (stereo unspecified)	RGS7-Gao inconclusive
CC(C)(CNS(=O)(=O)c1ccc(F)cc1)CNS(=O)(=O)c1ccc(F)cc1	Avidin fluor 51
O=C(CC1C(=O)NCCN1C(=O)Nc1ccc(F)cc1F)Nc1ccc(F)cc1 (stereo unspecified)	RGS7-Gao inconclusive (no result: GSH bead fluor)
COc1ccc(OC)c(C(=O)c2coc3ccc(O)cc23)c1	GSH bead fluor 88
O=C(O/N=C1\CCS(=O)(=O)c2sccc21)c1ccccc1	Avidin fluor 51
CCOC(=O)CSc1nc2cc3c(cc2cc1C)OCO3	Avidin fluor 72
O=C(CSc1nnc(CCCO)n1-c1ccccc1)Nc1nccs1	none
CCN(CC)c1ccc(CN2CCC(C(=O)NCc3ccc(C)cc3)CC2)cc1	none
COc1cc2nc(CSc3nc(-c4ccc(F)cc4)cs3)[nH]c(=O)c2cc1OC	none
COC(=O)c1cc(=O)c2c(C)nc(C(Cl)(Cl)Cl)nc2[nH]1	RGS7-Gao inconclusive
O=S(=O)(Nc1ccc(Cl)cc1)c1ccc2c(c1)CCO2	Avidin fluor 62, RGS7-Gao inconclusive (no result: GSH bead fluor)
C/C(=N\NC(=O)CSc1nc2ccccc2s1)c1ccco1	GSH bead fluor 408
Cc1noc(/C=C/c2ccc(-c3ccccc3Cl)o2)c1[N+](=O)[O-]	Avidin fluor 57
COc1ccc(-c2nnn(CC(=O)N3CCOCC3)n2)cc1	Avidin fluor 79
COc1ccc(S(=O)(=O)NCc2ccco2)cc1N(C)S(=O)(=O)c1ccccc1	none
c1ccc(CCn2nnnc2C(c2cccnc2)N2CCOCC2)cc1 (stereo unspecified)	RGS7-Gao inconclusive
CCN(CC)c1ccc(NC(=O)Cn2nnc(-c3cccc(OC)c3OC)n2)c(C)c1	GSH bead fluor 266
COCCCNC(=O)CSc1ccc(Cl)cc1	none
CCC(C)(C)NC(=O)c1cccc(NC(=O)C(C)C)c1	none
COCCn1c(SCC(=O)NC(=O)NC(C)C)nc2ccccc21	Avidin fluor 51
COc1ccc(-c2[nH]nc3c2C(c2ccccc2OC(=O)N2CCOCC2)C(C#N)=C(N)O3)cc1 (stereo unspecified)	none
COc1ccc(N2C(=O)C(CC(=O)O)S/C2=C\C(C)=O)cc1 (stereo unspecified)	GSH bead fluor 251
O=C(OCc1ccc(Cl)cc1)c1cnccn1	none
CC(C)c1ccccc1OCCCCCNCCO	Avidin fluor 48
Cc1cc2ncn(C(=O)N3CCCCCC3)c2cc1C	GSH bead fluor 97
O=C(Nc1ccc(Cl)c(Cl)c1)c1cccc(S(=O)(=O)NCc2cccnc2)c1	none
CN(C(=O)c1cc2nc(-c3ccco3)cc(C(F)(F)F)n2n1)C1CCCCC1	RGS7-Gao 35, RGS8-Gao reg 47, RGS4-Gao reg 39
